# Measured values taken from PubChem BioAssay (NCATS).
# Values joined by “and” are separate entries in the source; they are usually repeats but may differ in a detail not shown here. Identical values can stand only once. Inconclusive results are not listed. A call without a number means that no potency is given here. Where a structure was tested more than once in an assay, its records may differ in their call. Active and inactive are the calls of the source. Unless noted, calls follow the shape of the dose curve; as a rule, active = well fitted curve in the direction sought with a large enough effect; inconclusive = small, poorly fitted or top-dose-only effect, or another doubt; inactive = no such curve, though single readings can be large; an effect the other way counts as inactive or inconclusive.
# Tests used:
# [1] = Cellular Toxicity (caspase-3) HepG2 (AID 654);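 also: cells exposed to compound for 16 hours before reading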
# Method in brief: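 qHTS, HepG2, 1500 cells/well, complete medium; cpd 16 h 37 °C; Caspase-Glo 3/7, 20 min RT; lum. Norm: DMSO vs 100 uM tamoxifen; AC50 Hill fit.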
# [2] = Cellular Toxicity (caspase-3) Jurkat (AID 655);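 also: cells exposed to compound for 16 h at 37 °C before reading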
# Method in brief: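 Jurkat cells (5000/well) in complete medium were treated with compounds for 16 hr at 37 °C, then Caspase-Glo 3/7 luminescence was read after 20 min at room temperature. Data normalized to DMSO (basal) and 100 uM tamoxifen (100%); AC50 from Hill fit.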
# [3] = Cellular Toxicity (caspase-3) HUV-EC-C (AID 656)
# Method in brief: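 HUV-EC-C endothelial cells, 1000/well, were pre-incubated 5 hr at 37°C, then exposed to compounds for 16 hr at 37°C. Caspase-Glo 3/7 luminescence was read after 20 min at room temperature. AC50 came from Hill fits, normalized to DMSO and 100 uM tamoxifen.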
# [4] = Cellular Toxicity (caspase-3) SHSY5Y (AID 657)
# Method in brief: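 SH-SY5Y human neuroblastoma cells (1500/well) were treated with compounds for 16 h at 37 °C, then Caspase-Glo 3/7 luminescence was read after 1 h at room temperature. Data normalized to DMSO and 10 uM staurosporine; AC50 from Hill fits.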
# [5] = Cellular Toxicity (caspase-3) BJ (AID 658)
# Method in brief: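 Readout: Caspase-Glo 3/7 luminescence increase in BJ cells after 16 hr treatment at 37 °C. Staurosporine and tamoxifen served as positive controls; AC50 values came from Hill modelling of data normalized to DMSO and 10 uM staurosporine.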
# [6] = Cellular Toxicity (caspase-3) MRC-5 (AID 659)
# Method in brief: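 Concentration-dependent caspase 3/7 activation is measured in human normal lung fibroblasts (MRC-5) following 16-hour treatment. AC50 values come from standard Hill-equation modeling of luminescence normalized to DMSO and 10 uM staurosporine.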
# [7] = Cellular Toxicity (caspase-3) Mesangial (AID 660);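 also: combined caspase 3 and 7 activity read by Caspase-Glo luminescence; cells exposed to compound for 16 h before the caspase read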
# Method in brief: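 Concentration-response qHTS: compound-induced rise in caspase 3/7 luminescence in human mesangial cells after 16 h, normalized to DMSO and 100 uM tamoxifen controls.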
# [8] = Cellular Toxicity (caspase-3) SK-N-SH (AID 661)
# Method in brief: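 Caspase 3/7 activation is measured as a luminescence increase from aminoluciferin released by substrate cleavage in SK-N-SH cells after 16 hr compound treatment; values are AC50 from concentration-response curves.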
# [9] = Cellular Toxicity (caspase-3) H-4-II-E (AID 663);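 also: cells exposed to compound for 16 hr before readout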
# Method in brief: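 Apoptosis induction is scored as increased luminescence from caspase 3/7 substrate cleavage in rat hepatoma H-4-II-E cells exposed to compound for 16 hr. Activity is scaled between DMSO and 100 uM tamoxifen.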
# [10] = Cellular Toxicity (caspase-3) Hek293 (AID 664);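 also: cells exposed to compound for 16 h at 37 °C before readout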
# Method in brief: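 Activation of caspase-3/7 is measured as increased luminescence from cleaved peptide-aminoluciferin substrate in HEK293 cells treated 16 hours at 37 °C. AC50 values come from Hill-equation fits of concentration-response data.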
# [11] = Cellular Toxicity (caspase-3) NIH 3T3 (AID 666);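 also: caspase signal read after 16 h compound exposure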
# Method in brief: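 Concentration-response qHTS in NIH 3T3 mouse fibroblasts scores caspase-3/7 activation as rising luminescence after 16 hr compound exposure. Signals are scaled between DMSO-only and 100 uM tamoxifen.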
# [12] = Cellular Toxicity (caspase-3) Renal Proximal Tubule (AID 667);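 also: cells exposed to compound for 16 hours at 37 °C before detection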
# Method in brief: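 Primary rat proximal tubule cells, 1000/well, 5 h plating at 37 °C, then compound 16 h at 37 °C. Caspase-Glo 3/7 reagent, 1 h RT, luminescence. Normalized to DMSO (basal) and 10 uM staurosporine (100%); Hill-fit AC50.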
# [13] = target: Cytochrome P450 3A4 (Homo sapiens) (UniProt P08684); test: qHTS Assay for Inhibitors and Substrates of Cytochrome P450 3A4 (AID 884); also: nearly all actives have a fitted effect of over 50% in size; also: potency is read from the fitted curve at half-maximal effect
# Method in brief: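 20 nM human CYP3A4 with 25 uM Luciferin-PPXE (at KM) in 200 mM KPO4, preincubated 10 min with compound; NADPH regeneration started a 60 min RT reaction. Luciferin detected by luminescence, normalized to 57 uM ketoconazole as full inhibition.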
# [14] = target: Cytochrome P450 2C9 (Homo sapiens) (UniProt P11712); test: qHTS Assay for Inhibitors and Substrates of Cytochrome P450 2C9 (AID 883); also: nearly all actives have a fitted effect of over 60% in size; also: potency is read from the fitted curve at half-maximal effect
# Method in brief: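 Inhibition of CYP2C9 is scored as loss of luminescence, with 57uM sulphaphenazole defining 100% inhibition. Substrate Luciferin-H is used at 100uM, equal to its KM; enzyme at 10nM in 25mM KPO4, 60 min at 37C with NADPH regeneration.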
# [15] = target: Cytochrome P450 2D6 (Homo sapiens) (UniProt P10635); test: qHTS Assay for Inhibitors and Substrates of Cytochrome P450 2D6 (AID 891); also: nearly all actives have a fitted effect of over 60% in size; also: potency is read from the fitted curve at half-maximal effect
# Method in brief: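 Human CYP2D6 (5 nM) with 30 uM Luciferin-ME EGE (at Km) in 100 mM KPO4, compound preincubated 10 min, then NADPH regeneration system for 60 min at room temperature. Luciferin read by luminescence; normalized to 1.43 uM quinidine.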
# [16] = qHTS Assay for Identification of Small Molecule Antagonists for NFkB Signaling Pathway (AID 895; active = well fitted inhibition curve with a large enough effect in the signal ratio, with a control signal flat, not every such curve was filed as active; the % refers to the signal ratio; also: potency is read from the fitted curve at half-maximal effect)
# Method in brief: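 Beta-lactamase reporter read-out (460 and 530 nm emission ratio, 405 nm excitation, 2 hrs substrate loading RT) after 5 hr stimulation with 10 pM TNF alpha in compound-treated NFkB-bla ME-180 cells in low-serum medium.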
# [17] = target: Cytochrome P450 2C19 (Homo sapiens) (UniProt P33261); test: qHTS Assay for Inhibitors and Substrates of Cytochrome P450 2C19 (AID 899); also: nearly all actives have a fitted effect of over 60% in size; also: potency is read from the fitted curve at half-maximal effect
# Method in brief: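 5nM enzyme + 10uM Luciferin-H EGE (=KM), 50mM KPO4; cpd pin-transferred, 10 min 37C; NADPH regen, 60 min 37C; stopped w/ luciferin detection reagent, 20 min; luminescence. Normalized to 57uM ketoconazole (AC100).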
# [18] = Confirmation and Secondary Assay for Modulators of Hemoglobin Beta Chain Splicing at IVS2 654 locus (AID 910);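 also: HeLa cells stably carrying EGFP split by mutant beta-globin IVS2-654 intron; per-well total GFP intensity by laser scanning cytometry after 2-day treatment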;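 also: potency is read from the fitted curve at half-maximal effect; potency of activators that raise GFP signal by restoring correct splicing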
# Method in brief: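 Readout: per-well total peak green fluorescence (488 nm ex, 500–520 nm em) from objects 5–250 µm, reflecting correct splicing of an EGFP-654 reporter. Compounds were applied for 2 days at 37 °C to overnight-plated HeLa EGFP-654 cells; controls were DMSO and 500 nM IVS2-654 PNA.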
# [19] = target: Cytochrome P450 3A4 (Homo sapiens) (UniProt P08684); test: qHTS Assay for Activators of Cytochrome P450 3A4 (AID 885); also: nearly all actives have a fitted effect of over 65% in size
# Method in brief: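 Steps: enzyme/substrate mix dispensed; compound added, 10 min RT; NADPH regeneration solution added, 60 min RT; luciferin detection buffer stops reaction; 20 min later luminescence measured.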
# [20] = qHTS Assay for Identification of Small Molecule Agonists for Hypoxia Response Element Signaling Pathway (AID 914; active = well fitted activation curve with a large enough effect in the signal ratio, with a control signal flat, not every such curve was filed as active; the % refers to the signal ratio); details: ME-180 HRE-bla reporter, beta-lactamase ratio, CoCl2, 17 h; stronger effect = higher value
# Method in brief: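 ME-180 cells carrying an HRE-driven beta-lactamase reporter were treated with compounds in a titration series plus an EC50 level of CoCl2 for 17 h at 37 degrees Celsius; CCF4 readout as the 460nm/530nm ratio gave AC50 values.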
# Chain of Cytochrome P450 2C9 (Homo sapiens) (P11712 whole entry, looked up): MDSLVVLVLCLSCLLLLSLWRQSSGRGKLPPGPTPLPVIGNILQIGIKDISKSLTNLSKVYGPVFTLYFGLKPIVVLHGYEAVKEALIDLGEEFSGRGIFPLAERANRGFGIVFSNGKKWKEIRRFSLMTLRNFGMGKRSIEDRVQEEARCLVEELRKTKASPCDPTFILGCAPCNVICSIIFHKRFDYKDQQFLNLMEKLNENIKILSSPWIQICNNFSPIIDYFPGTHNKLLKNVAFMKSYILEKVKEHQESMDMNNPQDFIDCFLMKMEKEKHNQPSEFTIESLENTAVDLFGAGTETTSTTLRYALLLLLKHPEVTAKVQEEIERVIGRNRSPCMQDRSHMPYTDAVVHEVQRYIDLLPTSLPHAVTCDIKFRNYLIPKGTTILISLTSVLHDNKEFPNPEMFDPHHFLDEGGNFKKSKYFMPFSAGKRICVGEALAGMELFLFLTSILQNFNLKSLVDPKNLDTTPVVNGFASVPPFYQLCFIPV
# Chain of Cytochrome P450 2D6 (Homo sapiens) (P10635 whole entry, looked up): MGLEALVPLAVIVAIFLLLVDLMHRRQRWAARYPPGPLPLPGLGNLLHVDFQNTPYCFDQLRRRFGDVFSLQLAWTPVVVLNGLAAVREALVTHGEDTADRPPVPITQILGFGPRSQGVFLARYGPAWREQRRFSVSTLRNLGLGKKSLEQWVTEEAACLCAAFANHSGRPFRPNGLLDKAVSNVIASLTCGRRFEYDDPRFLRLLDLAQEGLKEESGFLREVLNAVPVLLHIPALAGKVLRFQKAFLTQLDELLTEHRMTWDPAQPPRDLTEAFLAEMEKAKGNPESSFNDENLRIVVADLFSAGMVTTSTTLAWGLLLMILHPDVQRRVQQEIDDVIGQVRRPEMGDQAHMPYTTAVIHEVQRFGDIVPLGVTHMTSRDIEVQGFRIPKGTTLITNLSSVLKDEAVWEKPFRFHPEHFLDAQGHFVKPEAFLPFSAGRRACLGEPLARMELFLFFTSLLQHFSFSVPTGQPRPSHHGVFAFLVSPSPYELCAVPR
# Chain of Cytochrome P450 2C19 (Homo sapiens) (P33261 whole entry, looked up): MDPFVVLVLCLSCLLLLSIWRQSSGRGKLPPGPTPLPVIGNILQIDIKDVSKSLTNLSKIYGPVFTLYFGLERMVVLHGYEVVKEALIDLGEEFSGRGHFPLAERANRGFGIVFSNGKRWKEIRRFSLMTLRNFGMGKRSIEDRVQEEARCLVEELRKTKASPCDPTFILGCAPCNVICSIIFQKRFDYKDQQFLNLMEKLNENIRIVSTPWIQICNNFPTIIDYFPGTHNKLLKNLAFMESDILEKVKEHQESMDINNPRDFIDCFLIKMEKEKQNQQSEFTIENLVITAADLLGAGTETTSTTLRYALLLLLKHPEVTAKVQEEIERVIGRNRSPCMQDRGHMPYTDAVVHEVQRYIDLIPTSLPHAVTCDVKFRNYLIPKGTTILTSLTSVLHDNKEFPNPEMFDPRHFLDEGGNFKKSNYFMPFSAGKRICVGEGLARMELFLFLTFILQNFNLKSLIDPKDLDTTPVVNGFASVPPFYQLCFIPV
# Chain of Cytochrome P450 3A4 (Homo sapiens) (P08684 whole entry, looked up): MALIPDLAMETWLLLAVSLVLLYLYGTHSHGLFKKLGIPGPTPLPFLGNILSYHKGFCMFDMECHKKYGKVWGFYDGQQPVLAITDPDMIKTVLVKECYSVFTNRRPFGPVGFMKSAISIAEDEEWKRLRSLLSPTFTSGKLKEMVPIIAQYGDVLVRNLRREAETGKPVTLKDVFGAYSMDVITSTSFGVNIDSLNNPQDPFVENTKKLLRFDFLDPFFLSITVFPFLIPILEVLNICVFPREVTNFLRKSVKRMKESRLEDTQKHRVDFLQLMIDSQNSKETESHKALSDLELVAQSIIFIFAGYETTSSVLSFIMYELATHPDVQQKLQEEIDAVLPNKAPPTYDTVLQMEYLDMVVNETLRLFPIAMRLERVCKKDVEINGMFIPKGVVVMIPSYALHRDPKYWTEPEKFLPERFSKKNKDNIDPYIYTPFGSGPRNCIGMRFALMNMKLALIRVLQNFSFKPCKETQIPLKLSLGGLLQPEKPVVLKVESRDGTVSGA
compound,measurement,setting,value
CCCCCCCCc1ccc(O)cc1,outcome,[1],inactive
same,outcome,[2],inactive
same,outcome,[3],inactive
same,outcome,[4],inactive
same,outcome,[5],inactive
same,outcome,[6],inactive
same,outcome,[7],inactive
same,outcome,[8],inactive
same,outcome,[9],inactive
same,outcome,[10],inactive
same,outcome,[11],inactive
same,outcome,[12],inactive
same,Potency,[13],inactive
O=C1CCCN1CC#CCN1CCCC1,Potency,[14],inactive and 2 µM (active)
same,Potency,[13],inactive
same,Potency,[15],7.94 µM (active)
same,Potency,[16],inactive
same,Potency,[17],0.158 µM (active)
same,Potency,[18],inactive
CC[C@@]1(O)C(=O)OCc2c1cc1n(c2=O)Cc2cc3ccccc3nc2-1,Potency,[14],inactive
same,Potency,[13],6.31 µM (active) and inactive
same,outcome,[19],inactive
same,Potency,[15],inactive
same,Potency,[17],inactive
same,Potency,[18],inactive and 1 µM (active)
CCCCC(CC)COC(=O)c1ccccc1C(=O)OCC(CC)CCCC (stereo unspecified),outcome,[1],inactive
same,outcome,[2],inactive
same,outcome,[3],inactive
same,outcome,[4],inactive
same,outcome,[5],inactive
same,outcome,[6],inactive
same,outcome,[7],inactive
same,outcome,[8],inactive
same,outcome,[9],inactive
same,outcome,[10],inactive
same,outcome,[11],inactive
same,outcome,[12],inactive
Nc1ccc(Cl)cc1,outcome,[1],inactive
same,outcome,[2],inactive
same,outcome,[3],inactive
same,outcome,[4],inactive
same,outcome,[5],inactive
same,outcome,[6],inactive
same,outcome,[7],inactive
same,outcome,[8],inactive
same,outcome,[9],inactive
same,outcome,[10],inactive
same,outcome,[11],inactive
same,outcome,[12],inactive
same,Potency,[13],inactive
Cc1nc(-c2ccc(-c3ccc(C(=O)N4CCc5cc6c(cc54)C4(CCN(C)CC4)CO6)cc3)c(C)c2)no1,Potency,[14],7.94 µM (active)
same,outcome,[19],inactive
same,Potency,[17],3.98 µM (active)
COc1cc2c(cc1OC)[C@@H]1C(=O)c3ccc4c(c3O[C@@H]1CO2)C=CC(C)(C)O4,outcome,[19],inactive
same,Potency,[15],0.0631 µM (active)
same,Potency,[17],5.01 µM (active)
Cn1cnc(CCN)c1,Potency,[14],inactive
same,Potency,[16],inactive
same,Potency,[17],inactive
O=C(N[C@H]1CN2CCC1CC2)c1ccc(Cl)cc1,Potency,[13],inactive
CCCCCC[C@H]1C(=O)O[C@H](C)[C@H](NC(=O)c2cccc(NC=O)c2O)C(=O)O[C@@H](C)[C@@H]1OC(=O)CC(C)C,outcome,[19],inactive
COc1ccc2c(c[n+](C)c3c4cc5c(cc4ccc23)OCO5)c1OC,outcome,[19],inactive
same,Potency,[16],11.2 µM (active)
Nc1ccccc1N,outcome,[19],inactive
NC(=NCCC[C@H](N)C(=O)O)N[N+](=O)[O-],Potency,[16],inactive
C[C@]12N[C@H](Cc3ccccc31)c1ccccc12,outcome,[19],inactive
same,Potency,[16],inactive
COc1ccc(C(=O)c2c(C)n(CCN3CCOCC3)c3cc(I)ccc23)cc1,Potency,[13],5.01 µM (active)
same,outcome,[19],inactive
NCCc1c[nH]c2ccccc12,Potency,[13],inactive
same,Potency,[16],12.6 µM (active)
same,Potency,[18],inactive
same,activation,[20],-27.7% (inactive)
CC(Cc1ccc(O)cc1)NCC(O)c1cc(O)cc(O)c1 (stereo unspecified),Potency,[18],inactive
CCn1cc(C(=O)O)c(=O)c2cc3c(cc21)OCO3,Potency,[15],inactive
c1ccc2sc(C3(N4CCCCC4)CCCCC3)cc2c1,outcome,[19],inactive
same,Potency,[15],3.16 µM (active)
C#CC1(O)CCC2C3CCC4=CC(=O)CCC4(C)C3CCC21C (stereo unspecified),Potency,[13],inactive
same,Potency,[18],inactive
CCCN1CCO[C@@H]2c3cc(O)ccc3OC[C@H]21,outcome,[19],inactive
same,Potency,[16],inactive
same,Potency,[17],inactive
CC1=NN=C(c2ccc(N)cc2)c2cc3c(cc2C1)OCO3,Potency,[14],1.26 µM (active)
same,outcome,[19],inactive
same,Potency,[17],7.94 µM (active)
NC(=O)c1ccc(-c2nc(-c3ccc4c(c3)OCO4)c(-c3ccccn3)[nH]2)cc1,Potency,[17],2.51 µM (active)
CNCCc1c[nH]c2ccc(O)cc12,Potency,[13],inactive
same,Potency,[16],inactive
CCCN1CCO[C@@H]2c3cc(O)ccc3OC[C@@H]21,outcome,[19],inactive
CC[C@@H]1C(=O)OC[C@@H]1Cc1cncn1C,Potency,[13],12.6 µM (active)
same,outcome,[19],inactive
C[C@@H]1O[C@H](C[N+](C)(C)C)C[C@H]1O,Potency,[16],inactive
O=C(O)Cc1cnc[nH]1,outcome,[19],inactive
same,activation,[20],7.21% (inactive)
O=C(O)CCCOc1ccc(Cl)cc1Cl,Potency,[13],inactive
same,Potency,[18],inactive
NCc1cc(=O)[nH]o1,Potency,[17],inactive
CN[C@@H]1C[C@@H](c2ccc(Cl)c(Cl)c2)c2ccccc21,Potency,[16],8.91 µM (active)
CC(=O)NCCc1c[nH]c2ccccc12,Potency,[14],inactive
same,Potency,[15],inactive
same,Potency,[17],inactive
O=C(O)CC[N+](=O)[O-],Potency,[13],inactive
same,Potency,[16],inactive
CCC(=O)OC1CCC2C3CCC4=CC(=O)CC[C@@]4(C)C3CC[C@]12C (stereo partly specified),Potency,[18],inactive
CCCCCCCCCCCCCCCC[N+](C)(C)C,Potency,[13],inactive
same,Potency,[18],inactive
NCCc1c[nH]c2ccc(O)cc12,outcome,[19],inactive
same,Potency,[16],inactive
same,activation,[20],17.2% (inactive) and 2.69% (inactive)
NC(N)=NOCCC(N)C(=O)O (stereo unspecified),Potency,[18],inactive
CC(C)Oc1cccnc1N(C)C1CCN(Cc2ccccc2)CC1,outcome,[19],inactive
same,Potency,[15],7.94 µM (active)
same,activation,[20],-11.6% (inactive)
CCCN(CCC)[C@@H]1CCc2ccc(O)cc2C1,Potency,[14],inactive
same,Potency,[15],0.794 µM (active)
same,Potency,[16],inactive
